{"source": "PubChem BioAssay AID2521", "about": "(Sanford-Burnham Center for Chemical Genomics, 2010)", "note": "Among all 330,000 compounds or so, about 1,100 (0.33%) were called active.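 How the source made its calls: active means inhibition above about 40% at 20 µM (limit read from the data); inactive means the rest.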 For the sample, actives were picked, then their nearest neighbours and some compounds at random.", "data": [{"molecular_target": "Apelin receptor (Homo sapiens) (UniProt P35414)", "sequence (P35414 whole entry, looked up)": "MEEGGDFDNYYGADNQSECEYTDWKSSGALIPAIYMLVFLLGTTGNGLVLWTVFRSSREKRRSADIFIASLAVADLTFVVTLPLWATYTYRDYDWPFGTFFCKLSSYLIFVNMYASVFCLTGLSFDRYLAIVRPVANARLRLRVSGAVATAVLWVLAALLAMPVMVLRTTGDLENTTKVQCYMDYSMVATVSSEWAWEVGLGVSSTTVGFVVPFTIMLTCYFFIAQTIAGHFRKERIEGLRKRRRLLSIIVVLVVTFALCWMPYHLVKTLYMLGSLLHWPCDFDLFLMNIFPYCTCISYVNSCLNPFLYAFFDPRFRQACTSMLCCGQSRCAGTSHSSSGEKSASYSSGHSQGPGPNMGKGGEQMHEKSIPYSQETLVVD", "assay": "antagonists of human apelin receptor APJ, primary screen, CHO-K1 cells, beta-arrestin complementation, luminescence (AID 2521);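 further: cells challenged with 10 nM apelin-13 agonist together with compound; plate controls were apelin-13 plus DMSO wells for no effect and DMSO wells lacking apelin-13 for full effect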", "conditions": "at 20 µM, hits give high values", "values": [{"smiles": "CCOC(=O)c1c(N)n(Cc2ccccc2)c2nc3ccccc3nc12", "inhibition": "42.7% (active)"}, {"smiles": "C=CC12CN(C)[C@@H]3C4CO[C@H](C[C@H]41)[C@]1(C(=O)Nc4ccccc41)[C@@H]32", "note": "(stereo not given in full)", "inhibition": "-19.7% (inactive)"}, {"smiles": "COc1cc(Cn2c(N)c(C(=O)NCc3ccco3)c3nc4ccccc4nc32)cc(OC)c1OC", "inhibition": "34% (inactive)"}, {"smiles": "CC/C(=N\\NC(=O)c1ccccc1O)c1c(O)n(Cc2ccccc2)c(=O)[nH]c1=O", "inhibition": "-28% (inactive)"}, {"smiles": "COc1ccc(Br)cc1CNCCc1cccc(Cl)c1", "inhibition": "17.7% (inactive)"}]}]}
